Data published in PMC12820563, “FoxP3 forms a head-to-head dimer in vivo and stabilizes its multimerization on adjacent microsatellites”.
Over roughly 16,000 sequences, “rpm ratio (pull-down/input)” has its median near 0.94; the highest 2% begin near 1.7. The sample as a whole holds a higher share of the highest values than the screen did.

biological target: T1, MBP-FoxP1dN (Mus musculus, UniProt P58462 326-579); test: PD-seq (MBP pull-down with sequencing); 20 mM Tris-HCl pH 7.5, 100 mM NaCl, 1.5 mM MgCl2, 0.4 uM protein, 0.1 uM dsDNA library, 30 min, room temperature, amylose pull-down; high values mean tight binding; conditions: protein: recombinant; tags: His6-MBP; chain copies: 2; dsDNA, one strand shown
T1 sequence: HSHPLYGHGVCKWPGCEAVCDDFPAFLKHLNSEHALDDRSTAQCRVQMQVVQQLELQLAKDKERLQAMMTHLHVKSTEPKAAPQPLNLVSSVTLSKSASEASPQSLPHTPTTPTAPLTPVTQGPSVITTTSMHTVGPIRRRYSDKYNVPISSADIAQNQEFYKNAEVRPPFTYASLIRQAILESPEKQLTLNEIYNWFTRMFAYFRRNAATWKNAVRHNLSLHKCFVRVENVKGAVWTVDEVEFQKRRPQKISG
Procedure, shortened: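 Amylose resin was used to capture complexes formed during 30 min at room temperature in Tris pH 7.5 buffer with NaCl and MgCl2 between 0.4 µM His6-MBP-tagged mouse FoxP3 or FoxP1 fragment lacking the N-terminus, expressed in E. coli, and 0.1 µM Klenow-filled double-stranded degenerate DNA library. After three washes, the DNA was released with proteinase K, barcoded by PCR and sequenced on Illumina. Binding is pooled-replicate reads-per-million enrichment, pull-down over input.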

| Sequence | binding signal |
| --- | --- |
| GATGATTGTTCTCCCAGCTGATGAATTTGTCCTTTCGAGTAAACAAATTTTCCTAATCTTTCTGTTCAAGCGCCATCTAC | 1.08 RPM ratio (pull-down/input) |
| GATGATTGTTCTCCCAGCTGATGAATTACAATTATCGAGTAAACAAATTTTCCTAATCTTTCTGTTCAAGCGCCATCTAC | 1.51 RPM ratio (pull-down/input) |
| GATGATTGTTCTCCCAGCTGATGAATTCCTAATCTCGAGTAAACAAATTTTCCTAATCTTTCTGTTCAAGCGCCATCTAC | 0.834 RPM ratio (pull-down/input) |
| GATGATTGTTCTCCCAGCTGATGAATTTGTTGCATCGAGTAAACAAATTTTCCTAATCTTTCTGTTCAAGCGCCATCTAC | 1.84 RPM ratio (pull-down/input) |
| GATGATTGTTCTCCCAGCTGATGAATTCGATCATTCGAGTAAACAAATTTTCCTAATCTTTCTGTTCAAGCGCCATCTAC | 0.949 RPM ratio (pull-down/input) |
| GATGATTGTTCTCCCAGCTGATGAATTTGTTGTGTCGAGTAAACAAATTTTCCTAATCTTTCTGTTCAAGCGCCATCTAC | 2.48 RPM ratio (pull-down/input) |
| GATGATTGTTCTCCCAGCTGATGAATTTGGTGTATCGAGTAAACAAATTTTCCTAATCTTTCTGTTCAAGCGCCATCTAC | 1.17 RPM ratio (pull-down/input) |
| GATGATTGTTCTCCCAGCTGATGAATTACTACAATCGAGTAAACAAATTTTCCTAATCTTTCTGTTCAAGCGCCATCTAC | 1.55 RPM ratio (pull-down/input) |
| GATGATTGTTCTCCCAGCTGATGAATTACAGCAATCGAGTAAACAAATTTTCCTAATCTTTCTGTTCAAGCGCCATCTAC | 1.28 RPM ratio (pull-down/input) |
| GATGATTGTTCTCCCAGCTGATGAATTTGGTTTATCGAGTAAACAAATTTTCCTAATCTTTCTGTTCAAGCGCCATCTAC | 1.32 RPM ratio (pull-down/input) |
| GATGATTGTTCTCCCAGCTGATGAATTGTGTTATTCGAGTAAACAAATTTTCCTAATCTTTCTGTTCAAGCGCCATCTAC | 2.18 RPM ratio (pull-down/input) |
| GATGATTGTTCTCCCAGCTGATGAATTGGATTCTTCGAGTAAACAAATTTTCCTAATCTTTCTGTTCAAGCGCCATCTAC | 0.813 RPM ratio (pull-down/input) |
| GATGATTGTTCTCCCAGCTGATGAATTAGCAGTCTCGAGTAAACAAATTTTCCTAATCTTTCTGTTCAAGCGCCATCTAC | 0.877 RPM ratio (pull-down/input) |
| GATGATTGTTCTCCCAGCTGATGAATTGACTACATCGAGTAAACAAATTTTCCTAATCTTTCTGTTCAAGCGCCATCTAC | 1.22 RPM ratio (pull-down/input) |
| GATGATTGTTCTCCCAGCTGATGAATTTCTCTATTCGAGTAAACAAATTTTCCTAATCTTTCTGTTCAAGCGCCATCTAC | 0.936 RPM ratio (pull-down/input) |
| GATGATTGTTCTCCCAGCTGATGAATTCTGTTAGTCGAGTAAACAAATTTTCCTAATCTTTCTGTTCAAGCGCCATCTAC | 1.29 RPM ratio (pull-down/input) |
| GATGATTGTTCTCCCAGCTGATGAATTGAATAAGTCGAGTAAACAAATTTTCCTAATCTTTCTGTTCAAGCGCCATCTAC | 0.918 RPM ratio (pull-down/input) |

| Sequence | binding signal |
| --- | --- |
| GATGATTGTTCTCCCAGCTGATGAATTTGCTTACTCGAGTAAACAAATTTTCCTAATCTTTCTGTTCAAGCGCCATCTAC | 1.69 RPM ratio (pull-down/input) |
| GATGATTGTTCTCCCAGCTGATGAATTACGATAGTCGAGTAAACAAATTTTCCTAATCTTTCTGTTCAAGCGCCATCTAC | 1.01 RPM ratio (pull-down/input) |
| GATGATTGTTCTCCCAGCTGATGAATTGATCTTCTCGAGTAAACAAATTTTCCTAATCTTTCTGTTCAAGCGCCATCTAC | 0.956 RPM ratio (pull-down/input) |
| GATGATTGTTCTCCCAGCTGATGAATTGTGTTCTTCGAGTAAACAAATTTTCCTAATCTTTCTGTTCAAGCGCCATCTAC | 1.33 RPM ratio (pull-down/input) |
| GATGATTGTTCTCCCAGCTGATGAATTTGTTTTCTCGAGTAAACAAATTTTCCTAATCTTTCTGTTCAAGCGCCATCTAC | 2.32 RPM ratio (pull-down/input) |
| GATGATTGTTCTCCCAGCTGATGAATTCGAGTTATCGAGTAAACAAATTTTCCTAATCTTTCTGTTCAAGCGCCATCTAC | 0.96 RPM ratio (pull-down/input) |
| GATGATTGTTCTCCCAGCTGATGAATTGATTACATCGAGTAAACAAATTTTCCTAATCTTTCTGTTCAAGCGCCATCTAC | 1.58 RPM ratio (pull-down/input) |
| GATGATTGTTCTCCCAGCTGATGAATTGCCAATGTCGAGTAAACAAATTTTCCTAATCTTTCTGTTCAAGCGCCATCTAC | 0.943 RPM ratio (pull-down/input) |
| GATGATTGTTCTCCCAGCTGATGAATTATCAACATCGAGTAAACAAATTTTCCTAATCTTTCTGTTCAAGCGCCATCTAC | 2.09 RPM ratio (pull-down/input) |
| GATGATTGTTCTCCCAGCTGATGAATTGTAATTGTCGAGTAAACAAATTTTCCTAATCTTTCTGTTCAAGCGCCATCTAC | 1.39 RPM ratio (pull-down/input) |
| GATGATTGTTCTCCCAGCTGATGAATTTTGAGGGTCGAGTAAACAAATTTTCCTAATCTTTCTGTTCAAGCGCCATCTAC | 0.774 RPM ratio (pull-down/input) |
| GATGATTGTTCTCCCAGCTGATGAATTTACAAAATCGAGTAAACAAATTTTCCTAATCTTTCTGTTCAAGCGCCATCTAC | 1.74 RPM ratio (pull-down/input) |
| GATGATTGTTCTCCCAGCTGATGAATTCATGTAATCGAGTAAACAAATTTTCCTAATCTTTCTGTTCAAGCGCCATCTAC | 1.5 RPM ratio (pull-down/input) |
| GATGATTGTTCTCCCAGCTGATGAATTGGTGTGTTCGAGTAAACAAATTTTCCTAATCTTTCTGTTCAAGCGCCATCTAC | 1.34 RPM ratio (pull-down/input) |
| GATGATTGTTCTCCCAGCTGATGAATTGTTGTCATCGAGTAAACAAATTTTCCTAATCTTTCTGTTCAAGCGCCATCTAC | 2.36 RPM ratio (pull-down/input) |
| GATGATTGTTCTCCCAGCTGATGAATTATGATTGTCGAGTAAACAAATTTTCCTAATCTTTCTGTTCAAGCGCCATCTAC | 1.45 RPM ratio (pull-down/input) |
